Reference: PubChem BioAssay AID1851 (National Center for Advancing Translational Sciences (NCATS), 2009)
The campaign covered roughly 16,000 compounds. About 5,700 (36%) were called active. Not shown: some 24% with an inconclusive outcome. Calls follow the shape of the dose curve; as a rule, active = well fitted curve in the direction sought with a large enough effect; inconclusive = small, poorly fitted or top-dose-only effect, or effect the other way; inactive = no such curve, though single readings can be large or run the other way. This is one part of the list.

target: Cytochrome P450 1A2 (Homo sapiens) (UniProt P05177); test: Cytochrome panel assay with activity outcomes; details: recombinant CYP, pro-luciferin dealkylation, luminescence, p450-cyp1a2; series mostly up to 57.1 µM; activity, negative = inhibition: at the top concentration
% is scaled to controls: 0 for no effect and ±100 for the full control effect.

Sequence of Cytochrome P450 1A2 (Homo sapiens) (P05177 whole entry, looked up): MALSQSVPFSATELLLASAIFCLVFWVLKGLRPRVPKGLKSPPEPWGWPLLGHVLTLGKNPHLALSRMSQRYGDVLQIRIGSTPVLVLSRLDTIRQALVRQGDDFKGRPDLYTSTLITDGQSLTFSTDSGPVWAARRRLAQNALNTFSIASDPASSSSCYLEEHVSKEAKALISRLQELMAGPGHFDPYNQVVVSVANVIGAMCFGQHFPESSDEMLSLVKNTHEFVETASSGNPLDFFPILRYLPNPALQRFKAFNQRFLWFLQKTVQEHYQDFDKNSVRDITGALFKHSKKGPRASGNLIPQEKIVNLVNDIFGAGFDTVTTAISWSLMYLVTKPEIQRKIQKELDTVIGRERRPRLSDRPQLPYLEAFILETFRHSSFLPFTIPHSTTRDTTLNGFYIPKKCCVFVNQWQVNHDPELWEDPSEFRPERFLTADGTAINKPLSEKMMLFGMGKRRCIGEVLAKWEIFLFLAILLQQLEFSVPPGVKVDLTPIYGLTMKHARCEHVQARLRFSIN

activity, negative = inhibition, inactive:
O=S(=O)(O)c1cc(O)c2c(N=Cc3ccccc3O)cc(S(=O)(=O)O)cc2c1 -23.7% [at 2.29 µM]
O=C(NCCc1ccc(Cl)cc1)C1CCN(S(=O)(=O)N2CCC3(CC2)OCCO3)CC1 -3.74%
Cc1ccc(NC(=O)c2cc(NC(=O)CCC(=O)O)ccc2N2CCCCC2)cc1 -14.5%
C[C@@H]1OC2C3=C(C(=O)[C@H]4O[C@@H]4[C@H]3O)[C@@H]1[C@H]1[C@H](C)OC=C3[C@H](O)[C@H]4O[C@H]4/C(=N\OCc4ccccc4)[C@@]321 -13.5% [at 11.4 µM]
C[n+]1cn(CC(O)COCc2ccccc2)c2ccccc21 (stereo not given) -13%
Nc1ncnc2c1nc(Br)n2[C@@H]1O[C@H]2COP(=O)(O)O[C@@H]2[C@H]1O -8.7%
C=CCCCCCCCCC(=O)Nc1c[nH]c(=O)[nH]c1=O -29.9%
CC(=O)c1cc2c(cc1NC(=O)CCCC(=O)O)OCO2 -28%
Cc1cccc(C(=O)NNC(=O)C2CCCO2)c1 (stereo not given) -3.1%
C[C@@](N)(C(=O)O)c1ccc(S(=O)(=O)O)cc1 -0.679%
C[C@]12CC[C@H]3c4ccc(O)cc4CC[C@@H]3[C@H]1CC[C@@H]2OC(=O)CCC1CCCC1 -12.2% [at 11.4 µM]
Cc1cccc(OCCCC(=O)Nc2ccc(N3CCCCC3)cc2)c1 -15.4%
Cc1nn(Cc2c(F)c(F)c(F)c(F)c2F)c(C)c1NC(=O)c1c(-c2ccccc2)nn(-c2ccccc2)c1C 2.23%
O=C(O)[C@@H](Cc1c[nH]c2ccccc12)C(=O)NO -20.4% [at 11.4 µM]
CC[N+](C)(CC)CCN1C(=O)c2ccccc2S1(=O)=O -12.1% [at 11.4 µM]
Cc1cc(Cc2cc(C)cc(C(C)(C)C)c2O)c(O)c(Cc2cc(C)cc(C(C)(C)C)c2O)c1 -15.6% [at 2.29 µM]
CC1(C)CC(=O)c2c(Cc3ccccc3)n[nH]c2C1 -21.9%
C[C@@H](c1ccccc1)N1C(=O)[C@@H]2[C@H]3C(=CC[C@H]2C1=O)C(=O)[C@H]1O[C@H]1[C@H]3O -2.35% [at 11.4 µM]
CCOC(=O)N1CCC(NC(=O)CCC(=O)N2CCOc3ccccc32)CC1 -14.2%
CC(=O)N1CCC2(CCCN(c3ccccc3)C2)CC1 4.6%
Cc1cc(=O)oc(C)c1C(=O)Nc1ccc(Cl)cn1 -24.2%
C/C(O)=C\c1nc2ccccc2oc1=O -19.9%
CCOc1cc(CC(=O)N[C@@H](CC(C)C)c2ccccc2N2CCCCC2)ccc1C(=O)O 1.45% [at 25.6 µM]
C/C(CCN1CCc2nc(-c3ccccc3)c(-c3ccccc3)cc2C1)=N\OC[C@@H](C)[C@H](OCc1ccccc1)C(C)C -4.9% [at 11.4 µM]
COc1cccc([C@@H]2Oc3ccc(Br)cc3C(=O)[C@H]2O)c1 -3.35% [at 11.4 µM]
COc1ccc(C[N+](C)(C)N)cc1OC -11.5% [at 11.4 µM]

AC50, active:
CCn1c(C)nc2c1C(=O)c1ccccc1C2=O 447 nM
Clc1ccc(Cl)c(SCCCN2CCNCC2)c1 501 nM
COc1ccc(-c2nc3cnc(N(C)C)nc3n(Cc3cccs3)c2=O)cc1 1580 nM
COCCn1c(=O)c(-c2cccs2)nc2cnc(Oc3ccccc3)nc21 2000 nM
CCCC(=O)Nc1cccc(Oc2nc(C)cc(C)c2C#N)c1 5010 nM
CC(C)C(=O)NC(=S)Nc1ccccc1C(=O)Nc1ccccc1 6310 nM
CN(C)c1nc(-c2cccc(NS(C)(=O)=O)c2)nc2ccccc12 501 nM
CCOC(=O)c1c(C)[nH]c(C(=O)OCC(=O)NC2CCS(=O)(=O)C2)c1C (stereo not given) 12600 nM
c1cncc(-c2nc(NCc3cccs3)c3ccccc3n2)c1 316 nM
Cc1ccccc1-c1nc(-n2ccnc2)c2ccccc2n1 316 nM
O=C(c1cccs1)n1nc(-c2ccc(Cl)cc2)nc1NCc1ccco1 316 nM
Clc1ccccc1-c1cc(NCc2cccnc2)ncn1 3160 nM
CC(=O)c1cc(C#N)c(Oc2ccc(F)cc2)nc1C 2240 nM
c1ccc(CNc2ncncc2-c2ccc3c(c2)OCO3)cc1 126 nM
c1cncc(-c2nc(N3CCNCC3)c3ccccc3n2)c1 2510 nM
COc1ccc(-c2nc3ccccc3c(=O)n2N)cc1 25100 nM
CS(=O)(=O)Nc1cccc(-c2ccc3ncnc(N4CCOCC4)c3c2)c1 12600 nM
COc1ccc(-n2c(=O)c(-c3cn(C)c4ccccc34)nc3cncnc32)cc1 316 nM
CN1CCN(c2ncc3ncc(=O)n(-c4ccccc4)c3n2)CC1 2510 nM
COCCn1c(=O)c(CCc2ccccc2)nc2cncnc21 10000 nM
c1ccc(-c2nnc(SCCC3OCCCO3)o2)cc1 1780 nM
Cc1nc2cnc(N3CCOCC3)nc2n(C)c1=O 6310 nM
C=CCN1CCN(c2nc3ccccc3nc2C#N)CC1 100 nM
COC(=O)c1[nH]c2cc(OC)ccc2c1NC(=O)CCN1CCSCC1 1410 nM
COC(=O)N1CCC2(CCN(C(=O)Nc3cccc(F)c3)CC2)CC1 12600 nM
O=C(NNC(=O)c1cc(-c2ccc(Cl)c(Cl)c2)nc2ccccc12)Nc1ccccc1 3550 nM
Cc1noc(C)c1-c1nc(Nc2ccccc2)c2ccccc2n1 251 nM
CCCCNC(=O)c1cc2nc3c(c(C(F)(F)F)n2n1)CCc1ccccc1-3 2510 nM
O=C(NCCc1ccccc1)C(=O)NN=C1CCCC1 12600 nM
Cc1cccc(CNc2ncnc3ccc(-c4ccc5c(c4)OCO5)cc23)c1 501 nM
COC(=O)c1ccc(CSc2nc3cc(Cl)ccc3s2)o1 2000 nM
CN1CCN(Cc2nc3cccc4c3c([n+]2[O-])-c2ccccc2-4)CC1 1260 nM
COC(=O)CSc1ccc(C#N)c(SCC(=O)OC)c1 25100 nM
Cc1cc(C)nc(NC(=O)/C=C/c2ccc(Cl)cc2Cl)c1 3160 nM
